Source: PubChem BioAssay (The Scripps Research Institute Molecular Screening Center)
PLC-gamma1 inh = inhibitors of human phospholipase C gamma1; AID 720700; inhibition, % at 12.2 µM; hit rate 0.84% among 370,000; purified PLC-gamma1, fluorogenic substrate, fluorescence; P19174
LEDGF integ inh = blocks HIV-1 LEDGF/p75-dependent DNA integration; TR-FRET IN-LEDGF/p75 DNA integration, Eu/Cy5; AID 743269; inhibition, % at 3.7 µM; hit rate 0.64% among 370,000;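 active = inhibition above the screen-wide mean plus 3 SD, cut at about 13% in these data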;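 also: signal is the Cy5 over europium emission ratio at 671 and 618 nm; 0% = plate median of compound wells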
MBD2 inh = blocks human MBD2 binding to methylated DNA. Q9UBB5. TR-FRET, MBD2 binding to methylated oligonucleotide. inhibition, % at 4.4 µM. hit rate 0.31% among 370,000. AID 686964; in the data active = inhibition above about 13%
UHRF1 MBD2 ctr = human UHRF1 methylated DNA binding inhibitors. Q96T88. UHRF1 binding to methylated oligo, TR-FRET. inhibition, % at 4.4 µM. hit rate 0.75% among 370,000. AID 687016; in the data active = inhibition above about 21%;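 also: UHRF1 SRA domain binding a hemimethylated CpG hairpin DNA probe; 0% = median of test compound wells and 100% = reference inhibitor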
Target sequence (Q96T88 whole entry, looked up, the tested form may be a part): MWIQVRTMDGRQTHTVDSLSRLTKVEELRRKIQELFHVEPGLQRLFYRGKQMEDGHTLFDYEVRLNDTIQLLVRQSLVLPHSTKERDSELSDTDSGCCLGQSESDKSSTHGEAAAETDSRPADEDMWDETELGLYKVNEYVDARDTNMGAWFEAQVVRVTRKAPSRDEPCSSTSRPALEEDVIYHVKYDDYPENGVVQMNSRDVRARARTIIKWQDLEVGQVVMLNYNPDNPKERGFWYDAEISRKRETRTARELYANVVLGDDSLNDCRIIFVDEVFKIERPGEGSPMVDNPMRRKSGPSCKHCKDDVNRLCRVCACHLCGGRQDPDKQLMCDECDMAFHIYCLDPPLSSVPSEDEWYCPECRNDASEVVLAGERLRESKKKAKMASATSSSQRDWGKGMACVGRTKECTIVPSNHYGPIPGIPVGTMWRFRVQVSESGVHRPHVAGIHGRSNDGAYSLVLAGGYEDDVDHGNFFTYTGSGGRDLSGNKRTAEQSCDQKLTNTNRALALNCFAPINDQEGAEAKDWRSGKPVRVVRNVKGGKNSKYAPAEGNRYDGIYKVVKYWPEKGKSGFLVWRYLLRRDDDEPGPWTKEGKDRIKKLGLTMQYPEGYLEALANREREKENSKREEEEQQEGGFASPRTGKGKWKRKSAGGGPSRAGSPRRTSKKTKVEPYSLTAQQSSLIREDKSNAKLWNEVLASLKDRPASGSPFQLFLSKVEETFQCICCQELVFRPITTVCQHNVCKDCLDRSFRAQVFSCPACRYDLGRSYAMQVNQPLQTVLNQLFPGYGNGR
PLC-beta3 inh = PLC-beta3 (human) inhibition, primary screen; inhibition, % at 12.2 µM; AID 720704; hit rate 0.18% among 370,000; Q01970; Purified PLC-beta3, fluorogenic substrate, fluorescence; in the data active = inhibition above about 11%;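 also: 0% = median of compound wells on plate and 100% = full blocker control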
PLCg1 ctr = counter-screen for PLC-beta3 inhibitors: inhibitors of human PLC-gamma1 | shares compounds with PLC-gamma1 inh | purified PLC-gamma1, fluorogenic substrate, fluorescence | inhibition, % at 12.3 µM | hit rate 3.1% among 3,300 | AID 743258
PLCbeta3 conf = confirmation of human PLC-beta3 inhibitors. shares compounds with PLC-gamma1 inh. purified PLC-beta3, fluorogenic substrate fluorescence. inhibition, % at 12.3 µM. hit rate 1% among 3,300. AID 743261; in the data active = inhibition above about 11%
Starred values were filed as active, the others as inactive. Shown are actives, neighbours in structure and some others; about 2.3% of the full set was active somewhere. Rule as the data show it, unless noted: active = inhibition above about 9.5%; inactive = the rest.

For c1ccc(CCn2c(SCc3ccccc3)nnc2-c2ccncc2)cc1 the results were PLC-gamma1 inh 9.9*, LEDGF integ inh 0, MBD2 inh -5, UHRF1 MBD2 ctr 3, PLC-beta3 inh 2, PLCg1 ctr -5 and PLCbeta3 conf -4.
`CCOC(=O)c1ccc(NC(=O)CSc2nnc(SCc3cccc4ccccc34)s2)cc1` gave PLC-gamma1 inh 12*, LEDGF integ inh 2, MBD2 inh -1, UHRF1 MBD2 ctr 3, PLC-beta3 inh 9, PLCg1 ctr -5 and PLCbeta3 conf -7.
`CCOC(=O)[C@]12CCCCC/C=C\1N(CCc1ccc(Cl)cc1)C(=O)[C@H]2CC(=O)NCCCCc1ccccc1` gave PLC-gamma1 inh -5, LEDGF integ inh -3, MBD2 inh -1, UHRF1 MBD2 ctr 2 and PLC-beta3 inh -4.
`COc1ccc(CSc2nnc(SCC(=O)Nc3ccccc3-c3ccccc3)s2)cc1` gave PLC-gamma1 inh -2, LEDGF integ inh -1, MBD2 inh 3, UHRF1 MBD2 ctr -2 and PLC-beta3 inh -2.
CN1C2=NC(c3ccccc3)CC(=O)N2/C(=C\c2ccccc2)C1c1ccccc1C(F)(F)F (centres undefined) was read as PLC-gamma1 inh -3, LEDGF integ inh 1, MBD2 inh 5, UHRF1 MBD2 ctr 3 and PLC-beta3 inh 2.
Screening Cc1ccccc1CN1CCCCC(NC(=O)C2CCC2)C1=O (centres undefined) returned PLC-gamma1 inh 7, LEDGF integ inh 7, MBD2 inh 0, UHRF1 MBD2 ctr -2 and PLC-beta3 inh 4.
Screening C[C@H]1[C@@H](NC(=O)c2ccc(Cl)cc2)CC[C@@]23CCCN2C(=O)CCC[C@@H]13 returned PLC-gamma1 inh -2, LEDGF integ inh 1, MBD2 inh -2, UHRF1 MBD2 ctr -2 and PLC-beta3 inh -1.
`C=CCN(CC#CCN(C)C(=O)c1cccn1C(=O)OC(C)(C)C)Cc1ccc(OC)cc1OC` gave PLC-gamma1 inh 1, LEDGF integ inh 6, MBD2 inh 2, UHRF1 MBD2 ctr 1 and PLC-beta3 inh 1.
For O=C(Nc1ccccc1)C1Cc2c(-c3cccc(F)c3)ccnc2O1 (centres undefined) the results were PLC-gamma1 inh 2, LEDGF integ inh 1, MBD2 inh 5, UHRF1 MBD2 ctr -2 and PLC-beta3 inh -1.
Screening NC(=O)CC[C@H](NC(=O)c1ccc(F)cc1)C(=O)OCC(=O)NCc1ccc(F)cc1 returned PLC-gamma1 inh 10*, LEDGF integ inh 0, MBD2 inh 4, UHRF1 MBD2 ctr 4, PLC-beta3 inh 4, PLCg1 ctr -2 and PLCbeta3 conf -2.
For COc1ccc(CNC(=O)C2CCN(S(=O)(=O)c3cccc4nsnc34)CC2)cc1 the results were PLC-gamma1 inh 11*, LEDGF integ inh -1, MBD2 inh 1, UHRF1 MBD2 ctr 4, PLC-beta3 inh -4, PLCg1 ctr -7 and PLCbeta3 conf -3.
COC(=O)[C@]12C[C@H](CC(=O)NCCc3ccccc3OC)C(=O)N(Cc3cccc4ccccc34)C1=C[C@H](C(C)(C)C)O[C@@H]2C was read as PLC-gamma1 inh 5, LEDGF integ inh 5, MBD2 inh 2, UHRF1 MBD2 ctr -4 and PLC-beta3 inh 0.
Screening CCCCOc1cccc(C(=O)Nc2ccc(N3CCN(CC)CC3)cc2)c1 returned PLC-gamma1 inh 3, LEDGF integ inh -1, MBD2 inh -7, UHRF1 MBD2 ctr 2, PLC-beta3 inh 11*, PLCg1 ctr -1 and PLCbeta3 conf 6.
Cc1ccc(SCC(=O)N2CCN(c3ccccn3)CC2)cc1 was read as PLC-gamma1 inh -1, LEDGF integ inh -4, MBD2 inh 4, UHRF1 MBD2 ctr 1 and PLC-beta3 inh -9.
Screening Nn1c(Cc2ccccc2F)nnc1SCn1nnc2ccccc2c1=O returned PLC-gamma1 inh 11*, LEDGF integ inh 5, MBD2 inh -11, UHRF1 MBD2 ctr 1, PLC-beta3 inh 3, PLCg1 ctr -6 and PLCbeta3 conf -1.
`O=C1CCC[C@H]2Cc3nc4cccc(Cl)c4cc3C[C@]23CCCN13` gave PLC-gamma1 inh 2, LEDGF integ inh 0, MBD2 inh 2, UHRF1 MBD2 ctr -1 and PLC-beta3 inh 2.
O=C(NCc1ccccc1Cl)c1ccc(CS(=O)Cc2ccc(Cl)cc2)o1 (centres undefined) was read as PLC-gamma1 inh 9.5*, LEDGF integ inh 2, MBD2 inh -7, UHRF1 MBD2 ctr 9, PLC-beta3 inh -5, PLCg1 ctr 2 and PLCbeta3 conf 7.
For CCOC(=O)Nc1nc(C)c(C(=O)c2ccc(Cl)cc2)s1 the results were PLC-gamma1 inh 2, LEDGF integ inh -2, MBD2 inh -4, UHRF1 MBD2 ctr -4 and PLC-beta3 inh 0.
`O=c1[nH]nc(-c2ccc(NCCO)c([N+](=O)[O-])c2)c2ccccc12` gave PLC-gamma1 inh 2, LEDGF integ inh -1, MBD2 inh -15, UHRF1 MBD2 ctr -16 and PLC-beta3 inh -3.
`Cn1c(Cc2cccs2)nnc1SCC(=O)Nc1ccc2cn[nH]c2c1` gave PLC-gamma1 inh 6, LEDGF integ inh 8, MBD2 inh -5, UHRF1 MBD2 ctr -2 and PLC-beta3 inh 0.
O=C(COC(=O)CCc1nc2ccccc2s1)Nc1cccc(S(=O)(=O)N2CCOCC2)c1 was read as PLC-gamma1 inh 11*, LEDGF integ inh 0, MBD2 inh 5, UHRF1 MBD2 ctr 2, PLC-beta3 inh 4, PLCg1 ctr -2 and PLCbeta3 conf -2.
COc1c(OC(C)=O)ccc(/C=C/c2ccc3cccc(OC)c3n2)c1[N+](=O)[O-] was read as PLC-gamma1 inh 4, LEDGF integ inh 2, MBD2 inh -6, UHRF1 MBD2 ctr -3 and PLC-beta3 inh 3.
`CC(CN1CCOCC1)OC(=O)c1cccc(Br)c1` (centres undefined) gave PLC-gamma1 inh 5, LEDGF integ inh 12, MBD2 inh 4, UHRF1 MBD2 ctr 4, PLC-beta3 inh 12*, PLCg1 ctr -1 and PLCbeta3 conf 1.
Screening N/C(=N\OC(=O)CCCc1ccccc1)c1cccnc1 returned PLC-gamma1 inh 7, LEDGF integ inh 0, MBD2 inh 3, UHRF1 MBD2 ctr 6, PLC-beta3 inh 12*, PLCg1 ctr -8 and PLCbeta3 conf -4.
`OC(COc1c(Cl)cc(Cl)cc1Cl)CN1CCCCC1` (centres undefined) gave PLC-gamma1 inh 15*, LEDGF integ inh 1, MBD2 inh 3, UHRF1 MBD2 ctr 3, PLC-beta3 inh 10, PLCg1 ctr -3 and PLCbeta3 conf 1.
`Cc1ccc(N2C(=O)CC(Cn3nc(C)cc3C)C2=O)cc1` (centres undefined) gave PLC-gamma1 inh 11*, LEDGF integ inh -1, MBD2 inh -4, UHRF1 MBD2 ctr 0, PLC-beta3 inh -1, PLCg1 ctr 7 and PLCbeta3 conf 1.
